Assay results taken from PubChem BioAssay AID1159580 (chemical genetic matrix, 2015).
Values joined by “and” are separate entries in the source; they are usually repeats but may differ in a detail not shown here. Equal values may be shown once. About 2,000 (36%) of roughly 5,500 compounds were called active. Another 18% or so got no clear call; they are omitted. No stated cut-off is given here; in the data, active means normalized growth mostly below about 0.91 (no sharp cut-off); inconclusive means no clear call, values can overlap the other calls; inactive means mostly above about 0.92. This is one part of the list.

Assay: chemical genetic growth profiling, strain panel (AID 1159580);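 further: tested at 20 µM; growth read once vehicle control cultures reached saturation at 30 °C; 1 = growth at the plate median or of vehicle wells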
Conditions: S. cerevisiae deletion strains, growth OD

Measured: normalized growth

NC1CONC1=O (centres undefined)
inactive: locus YAL040C, strain CLN3, stronger effect = lower value 1.01 and 0.999 | locus YCL061C, strain MRC1 (second series), stronger effect = lower value 1 | locus YDR150W, strain NUM1, stronger effect = lower value 1.01 | locus YDR363W, strain ESC2, stronger effect = lower value 1.01 | locus YER002W, strain NOP16, stronger effect = lower value 1.01 and 0.983 | locus YGR229C, strain SMI1, stronger effect = lower value 1.01 | locus YMR307W, strain GAS1, stronger effect = lower value 1.01 | locus YNL128W, strain TEP1, stronger effect = lower value 1.03 | locus YNL153C, strain GIM3, stronger effect = lower value 1.01 and 0.981 | locus YNL175C, strain NOP13, stronger effect = lower value 1.02 | locus YNL197C, strain WHI3, stronger effect = lower value 1.02 and 1 | locus YNL224C, strain SQS1, stronger effect = lower value 0.993 and 0.985 | locus YOR083W, strain WHI5 (second series), stronger effect = lower value 1.01 | locus YPL241C, strain CIN2, stronger effect = lower value 1
